# Inconclusive results are not listed. Where a call stands in place of a potency, no number is given. Activity calls are given as the source filed them. The call rests on the fitted dose curve; in most records, active means well fitted inhibition curve with a large enough effect; inconclusive means small, poorly fitted or top-dose-only effect; inactive means no such curve, though single readings can be large or run the other way. Non-standard residues stand in square brackets, D forms with d. Residues, ends and D or L forms follow the SMILES beside them. *: point of attachment. Sta = CC(C)C[C@H](N)[C@@H](O)CC(=O)O; Isovaleryl = CC(C)CC(=O)*
# Assay: qHTS to identify inhibitors of the type 1 interferon - major histocompatibility complex class I in skeletal muscle: primary screen against the NCATS Mechanism Interrogation Plate v5.0 (MIPE) Libary (AID 1347411); further: nearly all actives have a fitted effect of over 65% in size
# Settings: iHSKM cells + IFN-b, HiBiT-tagged MHC-I luminescence, 24 h; series mostly up to 45.8 µM
# Procedure, shortened: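 Immortalized human myoblasts (C25cl48) with HiBit knocked into endogenous HLA-B*08:01 were stimulated with 4 ng/ml IFN-beta and given compounds in 11-point 1:3 titration from 46 uM. After 24 h at 37 C, lytic HiBiT luminescence was read.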
# Potency means the concentration at half of the fitted maximal effect.
row,SMILES,Potency
1,Cc1cc(=O)oc2cc(O)ccc12,inactive
2,Cc1cc2cc3c(C)cc(=O)oc3c(C)c2o1,inactive
3,CCOC(=O)C(C)Oc1cccc2c(=O)n(CC(=O)Nc3ccc4c(c3)OCCO4)ccc12 (centres undefined),inactive
4,Nc1ccn([C@@H]2O[C@H](CO)[C@@H](O)C2O)c(=O)n1 (some centres undefined),inactive
5,COc1cc(OC)c(C(=O)CCCN2CCCC2)c(OC)c1,inactive
6,COCCCN1CCC(NC(=O)c2cc(Cl)c(N)c3c2OCC3)CC1,inactive
7,COc1cc2c(N3CCN(C(=O)Nc4ccc(OC(C)C)cc4)CC3)ncnc2cc1OCCCN1CCCCC1,inactive
8,CC(C)C[C@H](NC(=O)[C@H](Cc1ccccc1)NC(=O)c1cnccn1)B(O)O,0.0415 µM (active)
9,Nc1nc(N)c(N=O)c(OCC2CCCCC2)n1,inactive
10,O=c1c(O)c(-c2cc(O)c(O)c(O)c2)oc2cc(O)cc(O)c12,inactive
11,COc1ccccc1N1CCN(CCN(C(=O)C2CCCCC2)c2ccccn2)CC1,inactive
12,Nc1cc(C(Cl)=C(Cl)Cl)c(S(N)(=O)=O)cc1S(N)(=O)=O,inactive
13,CCC1=C(C)CN(C(=O)NCCc2ccc(S(=O)(=O)NC(=O)NC3CCC(C)CC3)cc2)C1=O (centres undefined),inactive
14,c1ccc2[nH]c(-c3cscn3)nc2c1,inactive
15,COc1cc2c(cc1OC)C1CC(=O)C(CC(C)C)CN1CC2 (centres undefined),inactive
16,Oc1ccc(-c2nc(-c3ccc(F)cc3)c(-c3ccncc3)[nH]2)cc1,inactive
17,CCN(CC)CCOc1ccc(Cc2ccccc2)cc1,inactive
18,Nc1nc(OCc2ccccc2)c2[nH]cnc2n1,inactive
19,CC(=O)N1CCN(c2ccc(OC[C@H]3CO[C@](Cn4ccnc4)(c4ccc(Cl)cc4Cl)O3)cc2)CC1,inactive
20,CC(C)[C@H](N)C(=O)OCCOCn1cnc2c(=O)[nH]c(N)nc21,inactive

row,SMILES,Potency
1,O=Nc1c(-c2c(O)[nH]c3cc(Br)ccc23)[nH]c2ccccc12,14.7 µM (active)
2,C[C@@H](N)C1CCC(C(=O)Nc2ccncc2)CC1 (some centres undefined),inactive
3,CC(S)C(=O)NCC(=O)O (centres undefined),inactive
4,CCCCN(CCCC)CCC(O)c1cc2c(Cl)cc(Cl)cc2c2cc(C(F)(F)F)ccc12 (centres undefined),inactive
5,O=C(NOCC1CC1)c1ccc(F)c(F)c1Nc1ccc(I)cc1Cl,inactive
6,CC(C)CC(=O)N[C@H](C(=O)N[C@H](C(=O)N[C@@H](CC(C)C)[C@@H](O)CC(=O)N[C@@H](C)C(=O)N[C@@H](CC(C)C)[C@@H](O)CC(=O)O)C(C)C)C(C)C (Isovaleryl-VV[Sta]A[Sta]-OH),inactive
7,N[C@@H](Cc1cc(I)c(Oc2cc(I)c(O)c(I)c2)c(I)c1)C(=O)O,inactive
8,Cc1ccc(C)c(OCCCC(C)(C)C(=O)O)c1,inactive
9,Cc1cc(O)c2c(c1)C(=O)c1cc(O)cc(O)c1C2=O,inactive
10,CN(C)c1ccc(O)c2c1C[C@H]1C[C@H]3[C@H](N(C)C)C(=O)C(C(N)=O)=C(O)[C@@]3(O)C(=O)C1=C2O,inactive
11,CCc1nc(N)nc(N)c1-c1ccc(Cl)cc1,inactive
12,Cc1ncc([N+](=O)[O-])n1CC(C)O (centres undefined),inactive
13,CC(=O)O[C@H]1C(=O)[C@@]2(C)C([C@H](OC(=O)c3ccccc3)[C@]3(O)C[C@H](OC(=O)[C@H](O)[C@@H](NC(=O)c4ccccc4)c4ccccc4)C(C)=C1C3(C)C)[C@]1(OC(C)=O)CO[C@@H]1C[C@@H]2O (some centres undefined),inactive
14,O=C1c2c(O)cc(O)cc2OC(c2ccc(O)c(O)c2)C1O (centres undefined),inactive
15,CCCCC(CC)COC(=O)C(C#N)=C(c1ccccc1)c1ccccc1 (centres undefined),inactive
16,CC1=C(C)C(=O)C(C(CCCCCC(=O)O)c2ccccc2)=C(C)C1=O (centres undefined),inactive
17,CCC(C)(Oc1ccc(C2(c3ccc(OC(C)(CC)C(=O)O)cc3)CCCCC2)cc1)C(=O)O (centres undefined),inactive
18,O=c1c(O)c(-c2ccc(O)cc2O)oc2cc(O)cc(O)c12,inactive
19,Cc1cc2c(s1)Nc1ccccc1N=C2N1CCN(C)CC1,inactive
